The inhibition is the change of the read-out against control, counted positive when it falls.

The target of the assay is Neuropilin-1 (Homo sapiens) (UniProt O14786). Briefly: NRP-1 b1b2 CendR peptide binding inhibitors, dose response, biochemical, FP and AlphaScreen panel (AID 651650). The note with it: NRP-1 b1b2 / RPARPAR peptide binding, FP or AlphaScreen; run 1, at 100 µM (top of the series). (In general: In Alpha technology, singlet oxygen from a donor bead excites a nearby acceptor bead.)
Chain of Neuropilin-1 (Homo sapiens) (O14786 whole entry, looked up): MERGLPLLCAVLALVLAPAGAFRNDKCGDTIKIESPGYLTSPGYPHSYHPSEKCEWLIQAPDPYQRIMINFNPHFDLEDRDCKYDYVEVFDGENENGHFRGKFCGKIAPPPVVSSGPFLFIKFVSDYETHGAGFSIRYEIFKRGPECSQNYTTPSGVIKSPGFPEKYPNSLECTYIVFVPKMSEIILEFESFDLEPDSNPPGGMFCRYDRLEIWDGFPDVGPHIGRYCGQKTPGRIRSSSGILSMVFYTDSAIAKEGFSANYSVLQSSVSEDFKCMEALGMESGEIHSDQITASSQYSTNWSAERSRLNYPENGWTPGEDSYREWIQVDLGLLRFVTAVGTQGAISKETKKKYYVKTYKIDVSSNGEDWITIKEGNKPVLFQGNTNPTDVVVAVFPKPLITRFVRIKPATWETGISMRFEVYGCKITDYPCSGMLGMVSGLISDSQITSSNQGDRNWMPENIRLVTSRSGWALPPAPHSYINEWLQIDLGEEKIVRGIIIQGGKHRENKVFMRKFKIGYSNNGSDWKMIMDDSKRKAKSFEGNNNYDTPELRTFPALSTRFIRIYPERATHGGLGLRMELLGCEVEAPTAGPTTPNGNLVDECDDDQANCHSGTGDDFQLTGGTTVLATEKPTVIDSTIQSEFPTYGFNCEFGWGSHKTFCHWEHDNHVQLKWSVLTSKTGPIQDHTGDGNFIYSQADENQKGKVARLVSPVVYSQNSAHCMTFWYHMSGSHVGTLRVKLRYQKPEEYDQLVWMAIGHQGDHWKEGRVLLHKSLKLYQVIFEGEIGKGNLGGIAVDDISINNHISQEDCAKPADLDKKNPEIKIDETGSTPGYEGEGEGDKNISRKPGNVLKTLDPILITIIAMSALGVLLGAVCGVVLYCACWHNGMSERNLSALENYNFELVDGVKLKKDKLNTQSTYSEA
Turning to `CCCCC1CCC(C(=O)NC2CCS(=O)(=O)C2)CC1` (configuration not stated), the inhibition was determined as 16.6%.

Turning to `COc1ccc([C@H]2/C=C\CN(C(=O)C3CC3)[C@@H](C)C(=O)N2Cc2ccc(F)cc2)cc1`, the inhibition came to 30.1%.

Turning to `CC(C)(C)c1nc(SCC(=O)NCc2ccco2)c2ccccc2n1`, the inhibition is 44.2%. Next, `Cc1csc(NC(C)c2nc3cc(C(F)(F)F)ccc3n2CCCO)n1` (configuration not stated): 89.7%; `CC(Oc1ccccc1)C(=O)NC1=NCCS1` (configuration not stated): 51.9%; `CC(=O)Nc1ccc(Oc2cc(C#N)c(C#N)cc2N2CCOCC2)cc1`: 10.4%.

With `CCC1CCCCN1C(=S)Nc1ccc(OC(F)F)cc1` (configuration not stated), the inhibition was 69.3%. With `O=C1CCCN1CCCNC(=S)Nc1ccc(Cl)cc1Cl`, the inhibition is 19.7%. As for `CN(c1ccc(OCC(=O)OCC(=O)Nc2ccc([N+](=O)[O-])cc2)cc1)S(=O)(=O)c1cccs1`, the inhibition came out at 58.7%. As for `CSc1nc2ccccc2c(=O)n1C1CCOC(C)(C)C1` (configuration not stated), the inhibition came out at 19.3%.

Regarding `Cc1c(CC(=O)O)c(=O)oc2cc(OCc3ccc(F)cc3Cl)ccc12`, the inhibition is -12.1%. Next, `Cc1ccc(C(=O)Nc2ccccc2-c2ccccc2)cc1S(=O)(=O)Nc1ccccc1`: 32.1%. With `OCC[C@H]1C[C@H](O)[C@@H](O)[C@]2(CCCCO2)O1`, the inhibition is -5.29%.

On to `C=C1C[C@@]23CCC4[C@@](C)(CCC[C@@]4(C)C(=O)O)C2CC[C@]1(O)C3` (some centres not stated), for which the inhibition worked out at 63.6%.

In the case of `COC(=O)[C@@]1(Cc2ccc(OC)cc2)[C@H]2c3cc(C(=O)N4CCCC4)n(CCN4CCOCC4)c3C[C@H]2CN1C(=O)c1ccccc1`, the inhibition was 38.7%.

Consider `CCC1CCCCN1CCCNC(=O)C1CCCN(S(=O)(=O)N2CC(C)CC(C)C2)C1` (configuration not stated), for which the inhibition stood at 60.7%. Regarding `Cc1ccc(C(=O)OCC(=O)c2ccc(Cl)s2)s1`, the inhibition is 32%.

These data come from PubChem BioAssay AID651650 (Sanford-Burnham Center for Chemical Genomics, 2012).
